Results published in PubChem BioAssay (NCATS).
Inconclusive results are not listed. Activity calls are given as the source filed them. Unless noted, the call rests on the fitted dose curve; in most records, active means well fitted curve in the direction sought with a large enough effect; inconclusive means small, poorly fitted or top-dose-only effect, or another doubt; inactive means no such curve, though single readings can be large; an effect the other way counts as inactive or inconclusive.

What was measured:
[1] = molecular target: Glutathione peroxidase 1 (Homo sapiens) (UniProt P07203); experiment: Primary qHTS Assay for Inhibitors of Recombinant Selenoprotein Glutathione Peroxidase 1 (GPX1) (AID 1845191); further: nearly all actives have a fitted effect of over 65% in size
Chain of Glutathione peroxidase 1 (Homo sapiens) (P07203 whole entry, looked up): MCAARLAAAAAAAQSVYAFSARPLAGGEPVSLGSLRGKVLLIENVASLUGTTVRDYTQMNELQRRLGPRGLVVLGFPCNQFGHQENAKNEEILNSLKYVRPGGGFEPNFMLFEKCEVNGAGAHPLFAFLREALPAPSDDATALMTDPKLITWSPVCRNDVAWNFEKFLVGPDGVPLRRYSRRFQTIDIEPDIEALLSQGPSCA
Summary of the method: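 10 nM GPX1 + cpd, 30 min RT; start w/ 1 mM GSH, 0.5 mM cumene hydroperoxide, 0.5 mM NADPH, 100 nM GR, 0.01% BSA; buffer 50 mM Tris-HCl pH 7.5, 2 mM EDTA, 150 mM NaCl; Fl 340/450, 0 & 15 min.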

[2] = molecular target: Phospholipid hydroperoxide glutathione peroxidase GPX4 (Homo sapiens) (UniProt P36969); experiment: Primary qHTS Assay for Inhibitors of Recombinant Selenoprotein Glutathione Peroxidase 4 (GPX4) (AID 1845192); further: nearly all actives have a fitted effect of over 65% in size
Chain of Phospholipid hydroperoxide glutathione peroxidase GPX4 (Homo sapiens) (P36969 whole entry, looked up): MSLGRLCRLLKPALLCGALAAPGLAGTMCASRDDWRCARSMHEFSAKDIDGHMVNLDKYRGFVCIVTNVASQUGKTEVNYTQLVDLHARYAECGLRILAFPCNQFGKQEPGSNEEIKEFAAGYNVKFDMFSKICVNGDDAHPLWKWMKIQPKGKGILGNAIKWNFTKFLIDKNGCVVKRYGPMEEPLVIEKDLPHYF
Summary of the method: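 NADPH consumption, followed by fluorescence at 340/450 nm between 0 and 15 min, reports GPX4 activity via coupled glutathione reductase (100 nM). Enzyme 200 nM was pre-exposed to compound 30 min; 0.5 mM cumene hydroperoxide and 1 mM GSH served as substrates.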

[3] = molecular target: Luciferin 4-monooxygenase (Photinus pyralis) (UniProt P08659); experiment: Primary firefly luciferase (FLuc) qHTS assay for identification of artifact compounds. (AID 1845220); further: nearly all actives have a fitted effect of over 60% in size; further: potency means the concentration at half of the fitted maximal effect
Summary of the method: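 Cell-free, 1536-well qHTS. Buffer pH 7.6 with 0.01% Tween-20 and 0.05% BSA; 10 uM D-luciferin, 10 uM ATP; 10 nM P. pyralis luciferase; luminescence after 5 min.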

[4] = Primary fluorescence-based thiol-reactive (MSTI) qHTS assay for identification of artifact compounds. (AID 1845221); further: nearly all actives have a fitted effect of over 65% in size; further: potency means the concentration at half of the fitted maximal effect;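 on activity change, negative = thiol reactive: series mostly up to about 54 µM; thiol-reactive compounds lower the probe fluorescence signal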
Summary of the method: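 One-hour, room-temperature, dark incubation of compound with 4 uM MSTI in PBS (pH 7.4, 2% DMSO) precedes a fluorescence read at 525 nm excitation, 598 nm emission; Hill-equation fitting yields concentration-response values.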

[5] = Primary redox qHTS assay for identification of artifact compounds. (AID 1845223);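 further: 0% = DMSO and 100% = reference compound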
Summary of the method: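 Amplex Red (25 uM) and HRP (250 mU/mL) in HBSS, with compounds for 15 min, then 250 uM DTT for 30 min, room temperature, dark. Fluorescence 525/598 nm read; normalized to DMSO and 10 uM DA3003; Hill fit.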

[6] = test system: Nanoluciferase (engineered Oplophorus gracilirostris luciferase); experiment: Primary Nanoluciferase (NLuc) qHTS assay for identification of artifact compounds. (AID 1845222);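 further: series mostly up to about 54 µM; 0% = DMSO and -100% = no enzyme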
Summary of the method: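 Compounds are pinned into diluted (1:55) conditioned medium of NLuc-expressing S16 cells and held 15 min at room temperature protected from light. Nano-Glo substrate follows, and luminescence is read 5 min later.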

[7] = qHTS drug screen for cell cycle checkpoint inhibitors in PARPi-resistant BRCA-mutant ovarian cancer cell lines. (AID 1963452; calls by dose curve); conditions: PEO1/OlaR viability, CellTiter-Glo luminescence, 96 h, stronger effect = lower value
Summary of the method: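 PEO1, PEO4 and PEO1/OlaR ovarian cancer cells, 600 per well, exposed 96 h at 37C to a dilution series. Viability read by CellTiter-Glo luminescence, normalized to DMSO and empty wells; activity summarized as Z-AUC.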

OC[C@H]1O[C@@H](Oc2ccc3c(c2)OC[C@H]2c4cc5c(cc4O[C@@H]32)OCO5)[C@H](O)[C@@H](O)[C@@H]1O
inactive: Potency [1] | Potency [2] | Potency [3] | Potency [4] | Potency [5]

CN1C(=O)c2ccccc2NC(=O)[C@]12O[C@@H]2c1cccc(O)c1
inactive: Potency [1] | Potency [2] | Potency [3] | Potency [6] | Potency [5]

CC1=C2C=C(CO)C(CO)CCC2(C)CCC1=O (centres undefined)
inactive: Potency [1] | Potency [2] | Potency [3] | Potency [6]

COc1ccc([C@@H]2N[C@H](C(=O)O)Cc3c2[nH]c2ccccc32)cc1CN1CCN(c2ccccc2F)CC1
inactive: Potency [1] | Potency [2] | Potency [3] | Potency [4] | Potency [5]

CC1NC(=O)C(Cc2c[nH]c3ccccc23)NC1=O (centres undefined)
inactive: Potency [1] | Potency [2] | Potency [3] | Potency [4] | Potency [5]

O=C(O[C@@H]1O[C@H](CO)[C@@H](O)[C@H](O)[C@H]1O)c1c(O)cc(O)cc1/C=C/c1ccccc1
inactive: Potency [1] | Potency [2] | Potency [3] | Potency [5]
active: Potency [4] 7.33 µM

C=C1CC[C@@H]2[C@](C)(CO[C@@H]3O[C@H](CO)[C@@H](O)[C@H](O)[C@H]3O)CCC[C@@]2(C)[C@@H]1CCC1=CCOC1=O
inactive: Potency [1] | Potency [2] | Potency [3] | Potency [4] | Potency [5]

CC(=O)O[C@H](C[C@@H](C)[C@H]1C(=O)[C@H](O)[C@@]2(C)[C@@H]3CCC4C(C)(C)[C@@H](O[C@@H]5OC[C@H](O)[C@H](O)[C@H]5O)CC[C@@]45C[C@@]35CC[C@]12C)[C@@H]1OC1(C)C (some centres undefined)
inactive: Potency [1] | Potency [2] | Potency [3] | Potency [4] | Potency [5]

O=C(/C=C/c1ccc(O)cc1)OC[C@]12O[C@H]1[C@@H](O)[C@@H]1C=CO[C@@H](O[C@@H]3O[C@H](CO)[C@@H](O)[C@H](O)[C@H]3O)[C@@H]12
inactive: Potency [1] | Potency [2] | Potency [3] | Potency [4] | Potency [5]

CC1=CC(=O)C2C(C)(C)CC(O)CC2(C)C1CO (centres undefined)
inactive: Potency [1] | Potency [2] | Potency [3] | Potency [6]

COc1cc(C(C)=O)ccc1O[C@@H]1O[C@H](CO[C@@H]2O[C@@H](C)[C@H](O)[C@@H](O)[C@H]2O)[C@@H](O)[C@H](O)[C@H]1O
inactive: Potency [1] | Potency [2] | Potency [3] | Potency [4] | Potency [5]

CCc1c(CC(N)=O)c2cc(OCCCP(=O)(O)O)ccc2n1Cc1ccccc1
inactive: Potency [1] | Potency [2] | Potency [3] | Potency [6]

C[C@@H]1O[C@@H](O[C@H]2[C@H](OC(=O)C34CCC(C)(C)CC3C3=CCC5C6(C)CC(O)C(O[C@@H]7O[C@H](CO)[C@@H](O)[C@H](O)[C@H]7O)C(C)(C(=O)O)C6CCC5(C)C3(CO)CC4)O[C@H](C)[C@H](O)[C@@H]2O)[C@H](O)[C@H](O)[C@H]1O[C@@H]1OC[C@@H](O)[C@H](O)[C@H]1O (some centres undefined)
inactive: Potency [1] | Potency [2] | outcome [3] inactive [at 11.6 µM] | activity change, negative = thiol reactive [4] 89.3% [at 11.5 µM] | redox activity (% of DA3003) [5] 9.03% [at 11.5 µM]

C=C1C(=O)OC2CC(C)=C(C(C)CCCO[C@@H]3O[C@H](CO)[C@@H](O)[C@H](O)[C@H]3O)C(O)C12 (some centres undefined)
inactive: Potency [1] | Potency [2] | Potency [3] | Potency [6]

CO[C@@H]1CC[C@H](OC[C@]2(COC(=O)c3ccc(C)[nH]3)[C@H](OC(C)=O)CC[C@@]3(C)[C@@H]4CC=C(C)[C@@H](C5=C(O)C(=O)OC5O)[C@]4(C)CC[C@@H]32)O[C@H]1C (some centres undefined)
inactive: Potency [1] | Potency [2] | Potency [3] | Potency [6]

COc1ccc(/C=C/C(=O)O[C@@H]2[C@@H](OC(C)=O)[C@@H](OC(C)=O)[C@H](O[C@H]3[C@@H]4C=CO[C@@H](O[C@@H]5O[C@H](CO)[C@@H](O)[C@H](O)[C@H]5O)[C@@H]4[C@@]4(CO)O[C@@H]34)O[C@H]2C)cc1O
inactive: Potency [1] | Potency [2] | Potency [3] | Potency [6]

CC(C)CC(=O)n1cc(C(N)=O)c(=O)cc1C(O)c1ccccc1 (centres undefined)
inactive: Potency [1] | Potency [2] | Potency [3] | Potency [6]

C/C=C(\C)C(=O)O[C@H]1[C@@H](O[C@]2(COC(=O)CC(C)C)O[C@H](COC(=O)C(C)C)[C@@H](OC(C)=O)[C@@H]2O)O[C@H](COC(C)=O)[C@@H](O)[C@@H]1O
inactive: Potency [1] | Potency [2] | Potency [6]
active: Potency [3] 4.46 µM

COc1c(OC2OC(CO)C(O)C(O)C2O)ccc(O)c1C(=O)OCc1ccccc1O[C@@H]1O[C@H](CO)[C@@H](O)[C@H](O)[C@H]1O (some centres undefined)
inactive: Potency [1] | Potency [2] | Potency [3] | Potency [6] | Potency [5]

O=C(NCC(=O)N1CC[C@H](NC2CCC(O)(c3ccc(-c4ncccn4)cn3)CC2)C1)c1cccc(C(F)(F)F)c1 (some centres undefined)
-0.816: Z-AUC ([7]; measured here: PEO4 Z-AUC)
-0.577: Z-AUC ([7]; measured here: PEO1 parental Z-AUC)
inactive: Potency [1] | Potency [2] | Potency [3] | Potency [4] | Potency [5] | Z-AUC [7] -0.56

CC(C)=CCc1ccc(Oc2c(O)cc(C)cc2CO)c(C(=O)O)c1O
inactive: Potency [1] | Potency [2] | Potency [3] | Potency [6]

COC(=O)C1=CO[C@@H](O[C@@H]2O[C@H](COC(=O)/C=C/c3cc(OC)c(O)c(OC)c3)[C@@H](O)[C@H](O)[C@H]2O)[C@@H]2C(CO)=CC[C@H]12
inactive: Potency [1] | Potency [2] | Potency [3] | Potency [6] | Potency [5]

COc1cc2c(cc1O)C1(Cc3ccc4c(c3C1=O)OCO4)N(C)CC2 (centres undefined)
inactive: Potency [1] | Potency [2] | Potency [3] | Potency [6] | Potency [5]

O=C1[C@H](O[C@@H]2O[C@H](CO)[C@@H](O)[C@H](O)[C@H]2O)Oc2ccccc2N1O
inactive: Potency [1] | Potency [2] | Potency [3] | Potency [6] | Potency [5]

COC(=O)CC1(O)C(=O)Nc2ccccc21 (centres undefined)
inactive: Potency [1] | Potency [2] | Potency [3] | Potency [6] | Potency [5]

CCOC(=O)c1c(C)nn(-c2cccc([N+](=O)[O-])c2)c1C
inactive: Potency [1] | Potency [2] | Potency [3] | Potency [6] | Potency [5]

C[C@@H]1C(=O)O[C@H]2CC34[C@H]5C[C@@H](C(C)(C)C)C36[C@@H](OC(=O)[C@@H]6O)OC4(C(=O)O5)[C@]21O (some centres undefined)
inactive: Potency [1] | Potency [2] | Potency [3] | Potency [6] | Potency [5]

CCC(C)C(=O)O[C@@H]1[C@@H](O)[C@@H](O[C@H]2O[C@H](CO)[C@@H](O)[C@H](O)[C@H]2O)O[C@H](CO)[C@H]1O (some centres undefined)
inactive: Potency [1] | Potency [2] | Potency [3] | Potency [6] | Potency [5]

C=CCc1ccc(O[C@@H]2O[C@H](CO[C@@H]3O[C@@H](C)[C@H](O)[C@@H](O)[C@H]3O)[C@@H](O)[C@H](O)[C@H]2O)cc1
inactive: Potency [1] | Potency [2] | Potency [3] | Potency [6] | Potency [5]

CC1=CC(=O)CC(C)(C)C1(O)CCC(C)O (centres undefined)
inactive: Potency [1] | Potency [2] | Potency [3] | Potency [6] | Potency [5]

COC(=O)C1C(c2ccc(O)cc2)C(C(=O)OC)C1c1ccc(O)cc1 (centres undefined)
inactive: Potency [1] | Potency [2] | Potency [3] | Potency [6] | Potency [5]

CC1CCC(=O)CC(O)C(O)CC(=O)O1 (centres undefined)
inactive: Potency [1] | Potency [2] | Potency [3] | Potency [6] | Potency [5]

O=c1c2cccnc2n(-c2cccc([N+](=O)[O-])c2)c(=O)n1Cc1ccncc1
inactive: Potency [1] | Potency [2] | Potency [3] | Potency [6] | Potency [5]

COc1ccc2c3c1O[C@H]1C[C@@H](O)C=C[C@@]31CCN(C)C2
inactive: Potency [1] | Potency [2] | Potency [3] | Potency [6] | Potency [5]

O=C(/C=C/c1ccc(O)cc1)O[C@H]1[C@@H]2C=CO[C@@H](O[C@@H]3O[C@H](CO)[C@@H](O)[C@H](O)[C@H]3O)[C@@H]2[C@@]2(CO)O[C@@H]12
inactive: Potency [1] | Potency [2] | Potency [3] | Potency [6] | Potency [5]

CC(=O)c1c(C)cc(O[C@@H]2O[C@H](CO)[C@@H](O)[C@H](O)[C@H]2O)cc1O
inactive: Potency [1] | Potency [2] | Potency [3] | Potency [6] | Potency [5]

COc1ccc(C2=CC(=O)OC2Cc2ccc(O)cc2)c(O)c1 (centres undefined)
inactive: Potency [1] | Potency [2] | Potency [3] | Potency [6] | Potency [5]

CC(=O)NC(CCC(=O)O)C(=O)NCCc1ccc(O)cc1 (centres undefined)
inactive: Potency [1] | Potency [2] | Potency [3] | Potency [6] | Potency [5]

CC1(CCC(=O)O)C(=O)C=CC23CC4CC(OC4(C)C2O)C13 (centres undefined)
inactive: Potency [1] | Potency [2] | Potency [3] | Potency [6] | Potency [5]

CC1[C@@H](O)[C@@H](O)C2[C@]3(C)C(C[C@H]4OC(=O)[C@H](O)[C@]1(O)[C@@]24C)C(C)(O)C[C@H](O)[C@H]3O (some centres undefined)
inactive: Potency [1] | Potency [2] | Potency [3] | Potency [6] | Potency [5]

CC(/C=C/[C@]1(O)[C@@]2(C)CO[C@@]1(C)C[C@@H](O)C2)=C\C(=O)O[C@@H]1O[C@H](CO)[C@@H](O)[C@H](O)[C@H]1O
inactive: Potency [1] | Potency [2] | Potency [3] | Potency [6] | Potency [5]

CC(=O)O[C@H]1[C@H](Oc2ccccc2COC(=O)C2(O)C=CCCC2=O)O[C@H](CO)[C@@H](O)[C@@H]1O (some centres undefined)
inactive: Potency [1] | Potency [2] | Potency [3] | Potency [6] | Potency [5]

CC(C)CC(=O)OC[C@H]1O[C@@](COC(=O)CC(C)C)(O[C@H]2O[C@H](CO)[C@@H](O)[C@H](O)[C@H]2O)[C@@H](OC(=O)CC(C)C)[C@@H]1OC(=O)CC(C)C
inactive: Potency [1] | Potency [2] | Potency [3] | Potency [6] | Potency [5]
